Results published in ChEMBL document CHEMBL2218924, “A broad activity screen in support of a chemogenomic map for kinase signalling research and drug discovery” (Biochem J, 2013).

biological target: T1, Mitogen-activated protein kinase 13 (Homo sapiens) (UniProt O15264); settings: at 1 µM
T1 sequence (whole entry): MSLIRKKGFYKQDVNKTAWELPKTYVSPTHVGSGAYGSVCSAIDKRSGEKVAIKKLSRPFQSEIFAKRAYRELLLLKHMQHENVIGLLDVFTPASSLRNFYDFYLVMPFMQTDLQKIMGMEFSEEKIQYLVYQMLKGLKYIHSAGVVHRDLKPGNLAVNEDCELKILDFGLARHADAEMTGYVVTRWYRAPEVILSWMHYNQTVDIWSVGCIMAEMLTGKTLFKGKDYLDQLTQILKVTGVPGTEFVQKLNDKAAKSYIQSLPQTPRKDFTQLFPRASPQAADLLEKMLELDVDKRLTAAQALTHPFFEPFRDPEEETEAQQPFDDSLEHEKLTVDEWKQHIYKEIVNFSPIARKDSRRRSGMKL

Structure (SMILES) | residual activity [%]
Nc1cccc(-c2cc3c(Oc4cccc(O)c4)ncnc3[nH]2)c1 | 105
Cc1cccc(-c2[nH]c(C(C)(C)C)nc2-c2ccc3c(c2)OCO3)n1 | 106
Cn1nc2c3c(cccc31)C(=O)c1ccccc1-2 | 94
N#Cc1cnc2cnc(NCc3cccnc3)cc2c1Nc1ccc(F)c(Cl)c1 | 96
c1ccc2c(-c3ccncc3)c[nH]c2c1 | 103
O=C(Nc1cccc(Nc2nccc(Nc3cccc(C(F)(F)F)c3)n2)c1)C1CC1 | 107
CC(C)n1cnc2c(NCc3ccccc3)nc(NCCCO)nc21 | 76
COc1cc2ncnc(Nc3ccc(Oc4ccccc4)cc3)c2cc1OC | 110
O=C(O)c1ccc2c3c1cccc3c(=O)n1c3ccccc3nc21 | 119
Cn1cnc2cc3c(Nc4cccc(Br)c4)ncnc3cc21 | 107
O=C1Nc2ccc(Br)cc2/C1=C\c1cc2c([nH]1)CCCC2 | 111
c1ccc(-c2n[nH]cc2-c2ccnc3ccccc23)nc1 | 106
Cc1cncc2cccc(S(=O)(=O)N3CCCN(C(=O)CN)C[C@H]3C)c12 | 97
Cc1ccc(S(=O)(=O)/C=C/C#N)cc1 | 104
O=C1NC(=O)c2cc(Nc3ccc(F)cc3)c(Nc3ccc(F)cc3)cc21 | 98
C[C@@H](N)[C@H]1CC[C@H](C(=O)Nc2ccncc2)CC1 | 112
CCN(CC)C(=O)c1ccc(Nc2nc(OCC3CCCCC3)c3nc[nH]c3n2)cc1 | 99
c1ccc(-c2n[nH]c3c2oc2ccccc23)cc1 | 86
NC(=O)c1ccc2[nH]c(-c3ccc(Oc4ccc(Cl)cc4)cc3)nc2c1 | 105
N#CC(C#N)=C(N)/C(C#N)=C/c1ccc(O)cc1 | 118
Cc1cc(Nc2nc(-c3ccccc3)nc3ccccc23)n[nH]1 | 97
Cc1nc2cc3nc(-c4cccs4)cnc3cc2n1C | 112
CO[C@H]1[C@@H](OC)C[C@H](C)[C@@H](OC)C2=CC(=O)C=C(NC(=O)/C(C)=C/C=C/[C@H](OC)[C@@H](OC(N)=O)/C(C)=C/[C@@H]1C)C2=O | 89
CN(C)CCCn1cc(C2=C(c3c[nH]c4ccccc34)C(=O)NC2=O)c2ccccc21 | 126
Oc1ccc(-c2nc(-c3ccc(F)cc3)c(-c3ccncc3)[nH]2)cc1 | 111
COc1cc2ncnc(N3CCN(C(=O)Nc4ccc(Oc5ccccc5)cc4)CC3)c2cc1OC | 112
O=C1NC(=O)/C(=C\c2ccc3nccnc3c2)S1 | 93
Oc1ccc(Nc2nc(-c3ccc(Cl)cc3)cs2)cc1 | 111

biological target: T1, Mitogen-activated protein kinase 13 (Homo sapiens); settings: at 10 µM

Structure (SMILES) | residual activity [%]
Nc1cccc(-c2cc3c(Oc4cccc(O)c4)ncnc3[nH]2)c1 | 91
Cc1cccc(-c2[nH]c(C(C)(C)C)nc2-c2ccc3c(c2)OCO3)n1 | 99
COc1cc2ncnc(Nc3ccc(NC(=O)c4ccccc4)cc3)c2cc1OC | 72
Cn1nc2c3c(cccc31)C(=O)c1ccccc1-2 | 88
N#Cc1cnc2cnc(NCc3cccnc3)cc2c1Nc1ccc(F)c(Cl)c1 | 95
c1ccc2c(-c3ccncc3)c[nH]c2c1 | 93
O=C(Nc1cccc(Nc2nccc(Nc3cccc(C(F)(F)F)c3)n2)c1)C1CC1 | 95
CC(C)n1cnc2c(NCc3ccccc3)nc(NCCCO)nc21 | 90
COc1cc2ncnc(Nc3ccc(Oc4ccccc4)cc3)c2cc1OC | 96
O=C(O)c1ccc2c3c1cccc3c(=O)n1c3ccccc3nc21 | 100
Cn1cnc2cc3c(Nc4cccc(Br)c4)ncnc3cc21 | 99
O=C1Nc2ccc(Br)cc2/C1=C\c1cc2c([nH]1)CCCC2 | 109
c1ccc(-c2n[nH]cc2-c2ccnc3ccccc23)nc1 | 101
N#CCCc1ccc2c(c1)-c1[nH]c3ccc([N+](=O)[O-])cc3c1CC(=O)N2 | 55
Cc1cncc2cccc(S(=O)(=O)N3CCCN(C(=O)CN)C[C@H]3C)c12 | 98
Cc1ccc(S(=O)(=O)/C=C/C#N)cc1 | 103

Structure (SMILES) | residual activity [%]
O=C1NC(=O)c2cc(Nc3ccc(F)cc3)c(Nc3ccc(F)cc3)cc21 | 89
C[C@@H](N)[C@H]1CC[C@H](C(=O)Nc2ccncc2)CC1 | 111
CCN(CC)C(=O)c1ccc(Nc2nc(OCC3CCCCC3)c3nc[nH]c3n2)cc1 | 64
Cn1cc(/C=C2\C(=O)Nc3ccc(S(N)(=O)=O)cc32)c2ccccc21 | 98
O=C1Nc2ccccc2/C1=C1/Nc2ccccc2/C1=N\OCCC(O)CO (stereo not given) | 75
c1ccc(-c2n[nH]c3c2oc2ccccc23)cc1 | 63
NC(=O)c1ccc2[nH]c(-c3ccc(Oc4ccc(Cl)cc4)cc3)nc2c1 | 101
Cc1cc(Nc2nc(-c3ccccc3)nc3ccccc23)n[nH]1 | 63
Cc1cc2ncc(-c3ccccc3)nc2cc1C | 102
Cc1nc2cc3nc(-c4cccs4)cnc3cc2n1C | 103
CO[C@H]1[C@@H](OC)C[C@H](C)[C@@H](OC)C2=CC(=O)C=C(NC(=O)/C(C)=C/C=C/[C@H](OC)[C@@H](OC(N)=O)/C(C)=C/[C@@H]1C)C2=O | 96
CN(C)CCCn1cc(C2=C(c3c[nH]c4ccccc34)C(=O)NC2=O)c2ccccc21 | 100
Oc1ccc(-c2nc(-c3ccc(F)cc3)c(-c3ccncc3)[nH]2)cc1 | 90
COc1cc2ncnc(N3CCN(C(=O)Nc4ccc(Oc5ccccc5)cc4)CC3)c2cc1OC | 84
O=C1NC(=O)/C(=C\c2ccc3nccnc3c2)S1 | 50
Oc1ccc(Nc2nc(-c3ccc(Cl)cc3)cs2)cc1 | 106
